Test results published in the supplement of paper PMC3545927.
The list shows a part of the results. The hit rate among all sequences tested is not known here.

Biological target: furin, P09958
Assay: furin cleavage Z-score vs untreated control; higher = more cleavage, active = 3.5 or more, inactive = 1 or less, 8 variable residues between constant flanks
Method in brief: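 Magnetic beads held 8-mer peptides by the N-terminus, each fused to a cDNA oligonucleotide, and purified furin was added for 7.5, 15 or 30 min. Released DNA was sequenced after PCR adapter tagging. The cleavage Z-score is the log count relative to furin-free reactions, lowess-adjusted and divided by median absolute deviation.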
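Note: purified furin at 1:10 enzyme:substrate in 50 mM HEPES pH 7.5.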

Sequence of furin, P09958 (P09958 whole entry): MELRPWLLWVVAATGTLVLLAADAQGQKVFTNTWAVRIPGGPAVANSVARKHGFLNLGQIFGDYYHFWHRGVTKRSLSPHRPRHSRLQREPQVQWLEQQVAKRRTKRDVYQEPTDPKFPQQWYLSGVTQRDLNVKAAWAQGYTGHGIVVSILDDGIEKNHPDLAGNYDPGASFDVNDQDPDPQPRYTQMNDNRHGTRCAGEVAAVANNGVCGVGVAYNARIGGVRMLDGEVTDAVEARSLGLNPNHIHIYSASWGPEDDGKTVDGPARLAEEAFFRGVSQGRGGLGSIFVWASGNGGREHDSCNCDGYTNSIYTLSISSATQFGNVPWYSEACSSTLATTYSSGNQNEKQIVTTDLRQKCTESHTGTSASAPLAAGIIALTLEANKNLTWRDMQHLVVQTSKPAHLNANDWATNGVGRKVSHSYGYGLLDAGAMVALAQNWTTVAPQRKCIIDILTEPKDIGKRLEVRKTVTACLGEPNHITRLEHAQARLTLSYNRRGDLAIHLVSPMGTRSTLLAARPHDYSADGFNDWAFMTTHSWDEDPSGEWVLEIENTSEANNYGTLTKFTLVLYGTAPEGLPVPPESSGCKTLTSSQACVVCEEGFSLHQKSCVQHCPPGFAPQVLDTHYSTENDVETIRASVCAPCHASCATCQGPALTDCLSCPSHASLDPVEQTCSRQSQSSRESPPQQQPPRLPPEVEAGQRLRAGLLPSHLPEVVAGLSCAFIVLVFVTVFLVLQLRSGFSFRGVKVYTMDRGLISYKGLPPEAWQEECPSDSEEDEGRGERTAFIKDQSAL

CASVWKDLLEAGNASASA [HC1431]
furin cleavage Z-score (7.5 min): -0.463 (inactive) | furin cleavage Z-score (15 min): 0.374 (inactive) | furin cleavage Z-score (30 min): -0.00259 (inactive)

CASSLTVTQLAGNASASA [HC1135]
furin cleavage Z-score (7.5 min): 0.41 (inactive) | furin cleavage Z-score (15 min): -0.51 (inactive) | furin cleavage Z-score (30 min): -0.191 (inactive)

CADVAVLTSMAGNASASA [HC1244]
furin cleavage Z-score (7.5 min): 0.796 (inactive) | furin cleavage Z-score (15 min): 0.438 (inactive) | furin cleavage Z-score (30 min): -0.848 (inactive)

CASVPCSAHLAGNASASA [HC2490]
furin cleavage Z-score (7.5 min): 0.673 (inactive) | furin cleavage Z-score (15 min): 0.436 (inactive) | furin cleavage Z-score (30 min): 1.54

CAASQLSAPSAGNASASA [HC1262]
furin cleavage Z-score (7.5 min): 0.172 (inactive) | furin cleavage Z-score (15 min): 0.594 (inactive) | furin cleavage Z-score (30 min): 2.91

CATTPCNGSWAGNASASA [HC78]
furin cleavage Z-score (7.5 min): -0.41 (inactive) | furin cleavage Z-score (15 min): 0.152 (inactive) | furin cleavage Z-score (30 min): 0.215 (inactive)

CARYISWCLWAGNASASA [HC579]
furin cleavage Z-score (7.5 min): -0.0545 (inactive) | furin cleavage Z-score (15 min): 0.138 (inactive) | furin cleavage Z-score (30 min): 0.846 (inactive)

CAEVVTSTWPAGNASASA [HC2259]
furin cleavage Z-score (7.5 min): -1.41 (inactive) | furin cleavage Z-score (15 min): -0.126 (inactive) | furin cleavage Z-score (30 min): 0.24 (inactive)

CALAQRQRRIAGNASASA [FS-347]
furin cleavage Z-score (7.5 min): 0.264 (inactive) | furin cleavage Z-score (15 min): -0.423 (inactive) | furin cleavage Z-score (30 min): 0.578 (inactive)

CARPQPQRRAAGNASASA [FS-86]
furin cleavage Z-score (7.5 min): 2.58 | furin cleavage Z-score (15 min): 5.58 (active) | furin cleavage Z-score (30 min): 5.07 (active)

CAQRQRQRRAAGNASASA [FS-1253]
furin cleavage Z-score (7.5 min): 8.09 (active) | furin cleavage Z-score (15 min): 6.53 (active) | furin cleavage Z-score (30 min): 6.09 (active)

CARLKKKVKQAGNASASA [FS-3196]
furin cleavage Z-score (7.5 min): -1.36 (inactive) | furin cleavage Z-score (15 min): -0.919 (inactive) | furin cleavage Z-score (30 min): 0.354 (inactive)

CARLKRRVKSAGNASASA [FS-2351]
furin cleavage Z-score (7.5 min): 4.89 (active) | furin cleavage Z-score (15 min): 6 (active) | furin cleavage Z-score (30 min): 4.82 (active)

CARLKRRLVPAGNASASA [FS-2708]
furin cleavage Z-score (7.5 min): 2.61 | furin cleavage Z-score (15 min): 4.61 (active) | furin cleavage Z-score (30 min): 5.01 (active)

CAKVCCSMSYAGNASASA [HC1994]
furin cleavage Z-score (7.5 min): 1.97 | furin cleavage Z-score (15 min): 0.312 (inactive) | furin cleavage Z-score (30 min): 0.855 (inactive)

CARSRRGIFIAGNASASA [FS-2312]
furin cleavage Z-score (7.5 min): 1.57 | furin cleavage Z-score (15 min): 2.13 | furin cleavage Z-score (30 min): 4.7 (active)

CARLRRGLAAAGNASASA [FS-1908]
furin cleavage Z-score (7.5 min): 0.841 (inactive) | furin cleavage Z-score (15 min): 1.22 | furin cleavage Z-score (30 min): 1.44

CARFDRQIFIAGNASASA [FS-2012]
furin cleavage Z-score (7.5 min): -0.31 (inactive) | furin cleavage Z-score (15 min): -0.173 (inactive) | furin cleavage Z-score (30 min): -0.368 (inactive)

CARSRRGLFAAGNASASA [FS-2816]
furin cleavage Z-score (7.5 min): 2.59 | furin cleavage Z-score (15 min): 2.97 | furin cleavage Z-score (30 min): 6.66 (active)

CAREKRGWTMAGNASASA [FS-2549]
furin cleavage Z-score (7.5 min): 0.613 (inactive) | furin cleavage Z-score (15 min): 1.51 | furin cleavage Z-score (30 min): 2.06

CAREKRGPSGAGNASASA [FS-3153]
furin cleavage Z-score (7.5 min): 0.65 (inactive) | furin cleavage Z-score (15 min): -0.112 (inactive) | furin cleavage Z-score (30 min): 0.123 (inactive)

CAREKRGLFGAGNASASA [FU1]
furin cleavage Z-score (7.5 min): 0.425 (inactive) | furin cleavage Z-score (15 min): 4.29 (active) | furin cleavage Z-score (30 min): 0.496 (inactive)

CAREKRFCTGAGNASASA [FS-2329]
furin cleavage Z-score (7.5 min): 2.75 | furin cleavage Z-score (15 min): 4.22 (active) | furin cleavage Z-score (30 min): 4.58 (active)

CAREKRFTFVAGNASASA [FS-1694]
furin cleavage Z-score (7.5 min): -0.942 (inactive) | furin cleavage Z-score (15 min): 0.437 (inactive) | furin cleavage Z-score (30 min): 3.16

CAVVCCSMEYAGNASASA [HC2072]
furin cleavage Z-score (7.5 min): -2.66 (inactive) | furin cleavage Z-score (15 min): 0.354 (inactive) | furin cleavage Z-score (30 min): 1.04

CAGGRHLIFCAGNASASA [HC854]
furin cleavage Z-score (7.5 min): -0.514 (inactive) | furin cleavage Z-score (15 min): -0.469 (inactive) | furin cleavage Z-score (30 min): -1.05 (inactive)

CAKQSGENLPAGNASASA [HC949]
furin cleavage Z-score (7.5 min): 0.51 (inactive) | furin cleavage Z-score (15 min): -0.215 (inactive) | furin cleavage Z-score (30 min): -0.135 (inactive)

CAEYDLELITAGNASASA [HC1549]
furin cleavage Z-score (7.5 min): -0.697 (inactive) | furin cleavage Z-score (15 min): -1.21 (inactive) | furin cleavage Z-score (30 min): -2.02 (inactive)

CAVRTRIKRSAGNASASA [FS-1179]
furin cleavage Z-score (7.5 min): 12.5 (active) | furin cleavage Z-score (15 min): 13.6 (active) | furin cleavage Z-score (30 min): 9.29 (active)

CACPNIIKRSAGNASASA [FS-1515]
furin cleavage Z-score (7.5 min): 2.47 | furin cleavage Z-score (15 min): 0.593 (inactive) | furin cleavage Z-score (30 min): 1.43

CASLKKIKRSAGNASASA [FS-297]
furin cleavage Z-score (7.5 min): 7.52 (active) | furin cleavage Z-score (15 min): 5.89 (active) | furin cleavage Z-score (30 min): 5.86 (active)

CAKSSRIKRSAGNASASA [FS-46]
furin cleavage Z-score (7.5 min): 11.3 (active) | furin cleavage Z-score (15 min): 10.3 (active) | furin cleavage Z-score (30 min): 8.65 (active)

CAASPKGPVIAGNASASA [HC706]
furin cleavage Z-score (7.5 min): 0.401 (inactive) | furin cleavage Z-score (15 min): -0.666 (inactive) | furin cleavage Z-score (30 min): -0.477 (inactive)

CATDNSSPPVAGNASASA [HC766]
furin cleavage Z-score (7.5 min): 0.776 (inactive) | furin cleavage Z-score (15 min): 0.102 (inactive) | furin cleavage Z-score (30 min): -1.25 (inactive)

CAATSRTKRFAGNASASA [FS-403]
furin cleavage Z-score (7.5 min): 8.04 (active) | furin cleavage Z-score (15 min): 8.57 (active) | furin cleavage Z-score (30 min): 8.59 (active)

CAYIRRTKRFAGNASASA [FS-576]
furin cleavage Z-score (7.5 min): 1.05 | furin cleavage Z-score (15 min): 1.14 | furin cleavage Z-score (30 min): 0.61 (inactive)

CATHRRTKRFAGNASASA [FS-1291]
furin cleavage Z-score (7.5 min): 4.37 (active) | furin cleavage Z-score (15 min): 4.6 (active) | furin cleavage Z-score (30 min): 3.54 (active)

CAGHFRLKRTAGNASASA [FS-781]
furin cleavage Z-score (7.5 min): 7.47 (active) | furin cleavage Z-score (15 min): 7.94 (active) | furin cleavage Z-score (30 min): 7.12 (active)

CAATSILGIGAGNASASA [HC822]
furin cleavage Z-score (7.5 min): -1.81 (inactive) | furin cleavage Z-score (15 min): -0.57 (inactive) | furin cleavage Z-score (30 min): 0.323 (inactive)

CAGNRRLKRFAGNASASA [FS-330]
furin cleavage Z-score (7.5 min): 8.6 (active) | furin cleavage Z-score (15 min): 8.74 (active) | furin cleavage Z-score (30 min): 8.35 (active)

CATLKRTRKFAGNASASA [FS-728]
furin cleavage Z-score (7.5 min): 0.831 (inactive) | furin cleavage Z-score (15 min): 2.85 | furin cleavage Z-score (30 min): 1.42

CAMEECNQHLAGNASASA [HC38]
furin cleavage Z-score (7.5 min): 0.469 (inactive) | furin cleavage Z-score (15 min): 2.66 | furin cleavage Z-score (30 min): 0.708 (inactive)
